# A selection: hits, their analogues and other compounds. The true share with any hit is near 2.4%.
# D2 ag-1 = activates the human D2 dopamine receptor | AID 485358 | HEK293 T-REx D2 cells, calcium flux agonist mode | activation, % at 2 µM | 340,000 tested, 0.53% active | P14416;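 active = activation over 3 SD above normal in the single-dose calcium agonist read, cut at about 30% in these data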; note: 0% is about no effect
# Target sequence (P14416 whole entry, looked up): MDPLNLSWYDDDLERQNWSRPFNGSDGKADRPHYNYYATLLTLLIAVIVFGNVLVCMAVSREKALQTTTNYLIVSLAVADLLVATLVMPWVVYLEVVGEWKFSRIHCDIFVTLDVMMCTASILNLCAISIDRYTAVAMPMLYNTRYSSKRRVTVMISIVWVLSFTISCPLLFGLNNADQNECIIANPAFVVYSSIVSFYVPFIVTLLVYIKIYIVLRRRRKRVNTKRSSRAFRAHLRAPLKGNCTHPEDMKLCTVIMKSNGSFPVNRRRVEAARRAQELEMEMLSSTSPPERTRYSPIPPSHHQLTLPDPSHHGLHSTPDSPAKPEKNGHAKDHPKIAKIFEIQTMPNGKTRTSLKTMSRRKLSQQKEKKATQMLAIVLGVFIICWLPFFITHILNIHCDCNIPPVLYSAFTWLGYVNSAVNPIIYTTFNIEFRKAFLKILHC
#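 Calcium-flux readout, 1 cycle/sec over 180 s following compound pin transfer, in inducible HEK293 Trex D2 cells (force-coupled); dopamine controls included. Positive calcium responses during this window marked compounds as potential agonists.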
# D2 PAM-1 = human D2 receptor positive allosteric modulation | P14416 | DiscoveRx D2 beta-arrestin cells, luminescence, 90 min; 100% = 57 uM dopamine signal | potentiation, % (test concentration not listed) | 360,000 tested, 0.23% active; in the data active = potentiation above about 50%; inconclusive = mostly about 30% to 49%
#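 PathHunter D2 cells, attached overnight at 37 deg C, received compound in DMSO plus dopamine at EC20 (50 nM final) for 90 min at 37 deg C. Beta-arrestin recruitment was read as luminescence after 1 h with detection reagent at ambient temperature.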
# D2 antagonist = antagonists of human D2 dopamine receptor; AID 485344; inhibition, % at 10 µM; HEK293 TREx D2 cells, calcium flux, dopamine EC80; 340,000 tested, 2% active; in the data active = inhibition above about 30%; inactive = below that, where a call was filed; note: 0% is about no effect
#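 Inhibition of EC80 dopamine-driven calcium flux, recorded kinetically, defines activity here; cells are a tetracycline-induced HEK293 T-REx line expressing force-coupled D2.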
# D2 PAM-2 = positive allosteric modulators of human D2 dopamine receptor; HEK293 T-REx D2, calcium flux, EC20 dopamine potentiation; potentiation, % at 10 µM; 340,000 tested, 0.34% active;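 active = potentiation over 3 SD above the plate norm, cut at about 30% in these data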; note: 0% is about no effect
#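 Calcium flux readout, no-wash dye, 1 read/s. Inducible HEK293 Trex D2 line, overnight 30 C. Compound alone 180 s (agonist flags), then EC20 dopamine, another 180 s to score potentiation.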
# D2 ag-2 = agonists of human D2 dopamine receptor (beta-arrestin). P14416. DiscoveRx PathHunter D2 beta-arrestin, luminescence, 90 min; 100% = 57 uM dopamine signal. activation, % (test concentration not listed). 360,000 tested, 0.084% active; in the data active = activation above about 40%; inconclusive = between about 15% and that limit
#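 Agonist mode: compounds alone added to overnight-plated D2 PathHunter cells for 90 min at 37 C, with 57 uM final dopamine (EC100) defining full response. Beta-arrestin recruitment detected by chemiluminescent reagent, read after 1 h at ambient temperature.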
# Starred values were filed as active, the others as inactive; ? = inconclusive; . = no result shown.
SMILES,D2 ag-1,D2 PAM-1,D2 antagonist,D2 PAM-2,D2 ag-2
COC(=O)C(O)(c1ccc(NC(=S)NC(=O)c2ccc(Cl)cc2Cl)cc1)C(F)(F)F (stereo not drawn),10.8,-31.6,-0.1,32.0*,-6.3
CCCCc1ccc(NC(=O)c2cccn(Cc3ccc(Cl)cc3)c2=O)cc1,.,.,.,-3.5,.
O=C(Nc1ccc(F)c(Cl)c1)N(Cc1ccc2c(c1)OCO2)C1CCN(Cc2ccccc2)CC1,0.8,.,.,-3.8,.
COCCOC(=O)c1c(N)n(Cc2ccccc2)c2nc3ccccc3nc12,-1.8,12.7,36.2*,-0.1,-1.8
COc1cc(C)c(CN2CC=C(c3ccc(F)cc3)CC2)cc1C,-0.8,-17.1,83.9*,-26.8,0.3
COC(COC(N)=O)C1=C(N2CC2)C(=O)C(C)=C(N2CC2)C1=O (stereo not drawn),.,72.2*,.,.,?
COc1cc(/C=C/c2nc3ccccc3c(=O)n2-c2ccc(Br)c(C)c2)ccc1O,0.5,.,.,.,.
CCCCC1(CN2CCCC2=O)C(=O)NC(=O)NC1=O,0.2,-4.4,44.6*,0.6,-0.7
CN(C)C1(CNC(=O)Nc2ccc(Cl)c(Cl)c2)CCCCC1,2.6,-15.2,54.3*,-33.8,-2.0
CCc1ccc(-n2nc(C)c3c2NC(=O)CSC3c2ccc(OC)cc2OC)cc1 (stereo not drawn),-1.1,.,.,-18.9,.
Cc1cc(C)cc(N2C(=O)NC(=O)/C(=C\c3cccn3-c3ccccc3)C2=O)c1,4.3,-1.5,-6.3,19.1,-3.0
CCCCn1c(N)c(C(=O)OCCOC)c2nc3ccccc3nc21,.,3.5,.,.,-2.5
CCN1C(=O)CC(c2cccnc2)=Nc2ccccc21,1.5,-10.0,31.4*,2.7,1.4
CSc1ncc(C(=O)Nc2ccc(Cl)cc2C(=O)c2ccccc2)c(C)n1,-1.1,.,.,-0.7,.
O=c1cccc2n1CC1CC2CN(C(c2ccccc2)c2sc3ncnn3c2O)C1 (stereo not drawn),1.3,-1.2,31.6*,4.1,-1.7
O=S1(=O)N(Cc2ccccc2)CCCN1Cc1ccc(F)cc1Cl,0.4,.,.,-4.3,.
CC(C)[C@H]1C(=O)N2CCC[C@H]2[C@]2(O)O[C@](NC(=O)[C@@H]3C=C4c5cccc6[nH]cc(c56)C[C@H]4N(C)C3)(C(C)C)C(=O)N12,83.6*,65.9*,88.5*,-31.5,79.5*
CN(C)C1(CNC(=O)c2ccc(NS(=O)(=O)c3ccc(Cl)c(Cl)c3)cc2)CCCCC1,0.8,-3.3,7.6,0.4,-0.6
c1ccc2c(CN3CCN(C4CCCCC4)CC3)c[nH]c2c1,-0.2,-18.5,-10.1,-9.7,-0.6
Cc1ccccc1-n1c(/C=C/c2ccccc2F)nc2ccccc2c1=O,-1.0,.,.,1.1,.
CC(=O)N1CCC2(CC1)CC(=O)c1cc(OCC(=O)N3CCC4(CC3)OCCO4)ccc1O2,0.1,1.8,0.2,31.3*,2.3
COc1ccc(-c2nc(CN3C(=O)CN=C(c4ccccc4)c4cc(Cl)ccc43)c(C)o2)cc1,1.4,.,.,.,.
CCC(=O)N1CC(=O)Nc2ccc(C)cc2C1c1ccc(F)cc1 (stereo not drawn),-0.6,.,.,13.5,.
O=C(CCCN1CCC2(CC1)C(=O)NCN2c1ccccc1)c1ccc(F)cc1,75.8*,.,71.3*,.,.
CCC(C)C(NC(=O)CCCNC(=O)CCC(=O)OC1O[C@H]2OC3(C)CC[C@H]4[C@H](C)CCC(C1C)C24OO3)C(=O)O (stereo partly drawn),0.1,.,17.8,16.3,.
SMILES,D2 ag-1,D2 PAM-1,D2 antagonist,D2 PAM-2,D2 ag-2
COc1ccccc1N1CCN(Cc2cnc(-c3ccccc3)[nH]2)CC1,-0.3,-20.6,57.1*,-12.6,-3.0
CCCCc1nc2ccccc2c(=O)n1-c1cccc(OC)c1,-2.5,.,.,9.7,.
CCOC(=O)c1c(N)n(Cc2ccco2)c2nc3ccccc3nc12,10.6,-9.9,30.0*,-13.3,-7.6
CCCC12CN3CC(C)(CN(C1)C3c1c(C)[nH]c(=O)[nH]c1=O)C2=O (stereo not drawn),-1.0,.,.,5.0,.
CCC1(c2cccc(O)c2)CCCCN(C)C1 (stereo not drawn),1.0,-2.7,39.3*,-9.3,-2.4
CC(=NCCC1=CCCCC1)c1c(O)n(-c2ccccc2)c(=O)[nH]c1=O,-0.1,-2.6,31.0*,-8.6,-5.5
Cc1nn(CC(C)C)c(Cl)c1C(=O)NC1CCCC1,.,-8.1,.,.,-2.1
Cc1cccc(-n2c(/C=C/c3c[nH]c4ccccc34)nc3ccccc3c2=O)c1,.,.,.,4.3,.
